The record followed here is article PMC5515408, “Sequence-specific DNA binding by MYC/MAX to low-affinity non-E-box motifs”.

In all, about 5,000 sequences were measured (“log2 normalized fluorescence”: median about 0.089, highest 2% from about 0.81 on). This excerpt belongs to a sample that is enriched for the highest values.

MYC (p64);MAX (p21), in MYC:MAX, sequence (P01106 16-454, chain 1 of 2): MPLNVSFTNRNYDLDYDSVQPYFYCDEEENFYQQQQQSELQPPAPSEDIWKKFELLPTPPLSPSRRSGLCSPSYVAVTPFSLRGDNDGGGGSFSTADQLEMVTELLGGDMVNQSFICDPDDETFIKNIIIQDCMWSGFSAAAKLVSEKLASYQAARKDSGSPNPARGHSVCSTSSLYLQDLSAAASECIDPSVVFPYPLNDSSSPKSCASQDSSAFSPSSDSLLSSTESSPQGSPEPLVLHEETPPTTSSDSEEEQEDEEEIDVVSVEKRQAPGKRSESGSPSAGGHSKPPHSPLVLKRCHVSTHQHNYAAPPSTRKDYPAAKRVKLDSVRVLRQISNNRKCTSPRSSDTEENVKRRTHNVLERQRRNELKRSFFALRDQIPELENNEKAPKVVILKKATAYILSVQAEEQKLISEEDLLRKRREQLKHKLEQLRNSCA
MYC (p64);MAX (p21), in MYC:MAX, sequence (P61244 other isoform, or with tags, fused parts or gaps |, chain 2 of 2): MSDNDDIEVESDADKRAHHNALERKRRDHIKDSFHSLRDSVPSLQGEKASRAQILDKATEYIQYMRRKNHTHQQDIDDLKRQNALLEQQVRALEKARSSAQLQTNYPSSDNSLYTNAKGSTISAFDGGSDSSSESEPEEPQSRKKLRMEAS

For the assay, the target named is MYC (p64);MAX (p21), in MYC:MAX (human;human, UniProt P01106-1;P61244-2 1-439;1-151, |). The assay is described as follows: protein-binding microarray (anti-MAX antibody); PBM: 15 mM Tris-HCl pH 7.5, 100 mM KCl, 0.075% NP40, 7.5 mM beta-mercaptoethanol, 375 ng/ul BSA, 8 ng/ul poly(dA-dT):(dA-dT), 550 ng complex, 60 min, room tempe; high values mean tight binding. The following applies: protein: recombinant;recombinant; tags: 6xHis;6xHis; copies: 1;1; label: 3' end of printed strand (linker) attached to glass slide; dsDNA, one strand shown. The procedure, abridged:
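For each of ~5000 unique double-stranded 12-nt sequences, spotted in triplicate on a custom Agilent glass array, binding of His-tagged human MYC:MAX or MAX:MAX dimers is reported as log2 normalized fluorescence. The dimers (550 ng, E. coli-expressed) were incubated for 60 min at room temperature in Tris-KCl buffer, pH 7.5, with NP40, BSA and poly(dA-dT) competitor. Detection used anti-MAX and secondary antibodies with a 543 nm scan.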
For “CCGGCTGAGCCATCGTATTAATAGCTAAGATTACTATATCGACG”, the binding signal is 0.0938 log2 normalized fluorescence. Under “CCGGCTGATTTAATGTATTAATAGCTAAGATTACTATATCGACG” stands 0.0643 log2 normalized fluorescence; under “CCGGCTGACTAGTAGTATTAATAGCTAAGATTACTATATCGACG”, -0.00827 log2 normalized fluorescence; under “CCGGCTGCATCGTGGTATTAATAGCTAAGATTACTATATCGACG”, 0.636 log2 normalized fluorescence. The value for “CCGGCTGACACGTGGCATTAATAGCTAAGATTACTATATCGACG” was 0.835 log2 normalized fluorescence. As for “CCGGCCGACACGCGGTTTTAATAGCTAAGATTACTATATCGACG”, the binding signal was 0.82 log2 normalized fluorescence. Take “CCGGCTGACACGTGTGCTTAATAGCTAAGATTACTATATCGACG”: the binding signal was 0.818 log2 normalized fluorescence. Take “CCGGCCGTCACGTGGTTTTAATAGCTAAGATTACTATATCGACG”: the binding signal was 0.74 log2 normalized fluorescence. Under “CCGGCTGATGGGCAGTATTAATAGCTAAGATTACTATATCGACG” stands 0.0215 log2 normalized fluorescence.

As to “CCGGCTAGCACGTGGTATTAATAGCTAAGATTACTATATCGACG”, the binding signal is 0.917 log2 normalized fluorescence.

With “CCGGCGGACGCGTGGTATTAATAGCTAAGATTACTATATCGACG”, the binding signal was 0.64 log2 normalized fluorescence. The value for “CCGGCTGACCCGTGGTCTTAATAGCTAAGATTACTATATCGACG” was 0.399 log2 normalized fluorescence; that for “CCGGCAGTCACGTGGTATTAATAGCTAAGATTACTATATCGACG” was 0.893 log2 normalized fluorescence. Consider “CCGGCTGATCCCGCGTATTAATAGCTAAGATTACTATATCGACG”, for which the binding signal is 0.218 log2 normalized fluorescence. The value for “CCGGCTGACCACATGTATTAATAGCTAAGATTACTATATCGACG” was 0.581 log2 normalized fluorescence; that for “CCGGCTGAGTACGGGTATTAATAGCTAAGATTACTATATCGACG” was -0.0173 log2 normalized fluorescence. Consider “CCGGCCGACACGTCGTATTAATAGCTAAGATTACTATATCGACG”, for which the binding signal is 0.338 log2 normalized fluorescence. With “CCGGCTAACACGCGGTCTTAATAGCTAAGATTACTATATCGACG”, the binding signal was 0.739 log2 normalized fluorescence. The value for “CCGGCTGAGGACCGGTATTAATAGCTAAGATTACTATATCGACG” was -0.014 log2 normalized fluorescence; that for “CCGGCTGATACGTGGTATTAATAGCTAAGATTACTATATCGACG” was 0.341 log2 normalized fluorescence.

As to “CCGGCTGCCACGTGGAATTAATAGCTAAGATTACTATATCGACG”, the binding signal was 0.873 log2 normalized fluorescence. With “CCGGCTGATAAGGTGTATTAATAGCTAAGATTACTATATCGACG”, the binding signal is 0.0319 log2 normalized fluorescence. “CCGGCTGATATAATGTATTAATAGCTAAGATTACTATATCGACG”: the binding signal is 0.0653 log2 normalized fluorescence. Under “CCGGCTGACCAGTTGTATTAATAGCTAAGATTACTATATCGACG” stands 0.159 log2 normalized fluorescence.

As for “CCGGCTGATACGTGGTCTTAATAGCTAAGATTACTATATCGACG”, the binding signal is 0.408 log2 normalized fluorescence.

Take “CCGGCTAACACATGGTATTAATAGCTAAGATTACTATATCGACG”: the binding signal is 0.6 log2 normalized fluorescence. For the sequence “CCGGCTGAAAGGTCGTATTAATAGCTAAGATTACTATATCGACG”, the binding signal was 0.0812 log2 normalized fluorescence. Turning to “CCGGCCAACACGTGGTATTAATAGCTAAGATTACTATATCGACG”, the binding signal is 0.937 log2 normalized fluorescence.

Take “CCGGCCAACACGTTGTATTAATAGCTAAGATTACTATATCGACG”: the binding signal is 0.669 log2 normalized fluorescence.

Turning to “CCGGCTGAAGTTGTGTATTAATAGCTAAGATTACTATATCGACG”, the binding signal was 0.0113 log2 normalized fluorescence. With “CCGGCAGAGAACGATGTTTAATAGCTAAGATTACTATATCGACG”, the binding signal was 0.248 log2 normalized fluorescence. As to “CCGGCTTACACGTGGCGTTAATAGCTAAGATTACTATATCGACG”, the binding signal was 0.878 log2 normalized fluorescence. “CCGGCTGACACGTGGTATTAATAGCTAAGATTACTATATCGACG”: the binding signal is 0.825 log2 normalized fluorescence. As for “CCGGCTGACGTACGGTATTAATAGCTAAGATTACTATATCGACG”, the binding signal is 0.112 log2 normalized fluorescence. On to “CCGGCCGACATGTAGTATTAATAGCTAAGATTACTATATCGACG”, for which the binding signal was 0.368 log2 normalized fluorescence.

For “CCGGCTGATGGCCTGTATTAATAGCTAAGATTACTATATCGACG”, the binding signal is 0.18 log2 normalized fluorescence. In the case of “CCGGCTGACACGTGGGTTTAATAGCTAAGATTACTATATCGACG”, the binding signal was 0.725 log2 normalized fluorescence. The value for “CCGGCGGCCACGTGGTATTAATAGCTAAGATTACTATATCGACG” was 0.783 log2 normalized fluorescence; that for “CCGGCTAACACGTGATATTAATAGCTAAGATTACTATATCGACG” was 0.646 log2 normalized fluorescence; that for “CCGGCCTACACGTGGTGTTAATAGCTAAGATTACTATATCGACG” was 0.779 log2 normalized fluorescence.

For “CCGGCTGACACGTGTCCTTAATAGCTAAGATTACTATATCGACG”, the binding signal was 0.926 log2 normalized fluorescence. The value for “CCGGCTGACGATCAGTATTAATAGCTAAGATTACTATATCGACG” was -0.0317 log2 normalized fluorescence; that for “CCGGCTGAGCACACGTATTAATAGCTAAGATTACTATATCGACG” was 0.338 log2 normalized fluorescence; that for “CCGGCTTACACGTGGTATTAATAGCTAAGATTACTATATCGACG” was 0.847 log2 normalized fluorescence.

Regarding “CCGGCTGACACGTGGGGTTAATAGCTAAGATTACTATATCGACG”, the binding signal was 1 log2 normalized fluorescence. Under “CCGGCTGAGGACGAGTATTAATAGCTAAGATTACTATATCGACG” stands -0.00251 log2 normalized fluorescence; under “CCGGCTGAAACCAAGTATTAATAGCTAAGATTACTATATCGACG”, 0.0737 log2 normalized fluorescence; under “CCGGCTGATACACGGTATTAATAGCTAAGATTACTATATCGACG”, 0.262 log2 normalized fluorescence.

Regarding “CCGGCTGACCGGGTGTATTAATAGCTAAGATTACTATATCGACG”, the binding signal was 0.119 log2 normalized fluorescence. In the case of “CCGGCAGACACGTGTTATTAATAGCTAAGATTACTATATCGACG”, the binding signal is 0.993 log2 normalized fluorescence. Under “CCGGCTGACACGAGGTATTAATAGCTAAGATTACTATATCGACG” stands 0.625 log2 normalized fluorescence; under “CCGGCTGAAGGCCCGTATTAATAGCTAAGATTACTATATCGACG”, 0.0982 log2 normalized fluorescence; under “CCGGCTGCCACGTGATATTAATAGCTAAGATTACTATATCGACG”, 0.881 log2 normalized fluorescence.
